Bioassay records (PubChem)
Mcl1 Noxa PPI = disrupts binding of human Mcl-1 to Noxa peptide. Q07820. TR-FRET Mcl-1/Noxa peptide binding, 2 h. inhibition, % at 21.7 µM. hit rate 1.5% among 220,000;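 active = compounds that cut the protein-peptide binding signal by more than 50% relative to plate controls in a single-dose test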;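 also: His-tagged Mcl-1 with rhodamine Noxa BH3 peptide and terbium anti-His antibody; 0% = Mcl-1 plus Noxa peptide wells and 100% = peptide-only wells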
Target sequence (Q07820 whole entry, looked up): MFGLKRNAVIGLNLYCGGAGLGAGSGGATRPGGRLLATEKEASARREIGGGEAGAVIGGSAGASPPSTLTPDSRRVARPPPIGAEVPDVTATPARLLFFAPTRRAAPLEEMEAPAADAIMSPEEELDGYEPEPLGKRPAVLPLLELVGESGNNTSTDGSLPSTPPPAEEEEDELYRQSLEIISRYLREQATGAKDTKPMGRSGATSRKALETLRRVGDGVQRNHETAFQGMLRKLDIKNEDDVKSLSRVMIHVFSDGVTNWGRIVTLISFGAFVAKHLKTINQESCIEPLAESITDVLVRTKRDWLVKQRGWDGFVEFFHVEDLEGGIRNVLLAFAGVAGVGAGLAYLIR
14-3-3 Bad PPI = disrupts binding of bovine 14-3-3 zeta to phospho-Bad peptide; P63103; TR-FRET 14-3-3zeta/Dy647-pBad peptide displacement, 1 h; inhibition, % at 21.7 µM; hit rate 0.71% among 220,000; AID 781;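 active = inhibition above about 70%, limit read from the data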;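 also: 0% = full 14-3-3 plus peptide FRET controls and 100% = background without 14-3-3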
Target sequence (P63103 whole entry, looked up): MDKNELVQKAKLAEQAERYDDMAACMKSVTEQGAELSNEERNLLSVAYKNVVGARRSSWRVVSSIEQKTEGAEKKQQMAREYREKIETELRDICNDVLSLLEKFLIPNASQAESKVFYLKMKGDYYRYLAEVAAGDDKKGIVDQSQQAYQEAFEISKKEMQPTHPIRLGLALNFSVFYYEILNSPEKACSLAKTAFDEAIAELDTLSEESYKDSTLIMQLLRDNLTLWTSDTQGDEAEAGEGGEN
MCL1-BIM inh = disrupts human MCL1 binding to BIM-BH3 peptide; Q07820; GST-MCL1 / FITC-Bim-BH3 fluorescence polarization; inhibition, % at 10.9 µM; hit rate 0.68% among 320,000;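 active = inhibition above the mean inhibition of all tested compounds plus 3 SD, set per campaign, cut at about 40% in these data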;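 also: 0% = DMSO wells and 100% = unlabeled Bim-BH3 peptide control; higher means more loss of mP so more displacement of Bim peptide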
Mcl1 Bid PPI = disrupts binding of human Mcl-1 to Bid peptide; Q07820; TR-FRET Mcl-1/Bid-Dy647 peptide binding, 1536-well; inhibition, % at 21.7 µM; hit rate 0.97% among 220,000; AID 1021;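 active = compounds that cut the binding signal by more than half at the single screening dose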;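 also: His-tagged Mcl-1 with europium anti-His antibody binding Bid BH3 peptide; 0% = Mcl-1 plus peptide wells and 100% = peptide-only wells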
Bim-Mcl-1 = disrupts Bim peptide binding to human Mcl-1; Bead-based flow cytometry, Bim peptide-Mcl-1 binding; inhibition, % at 10 µM; AID 1009; Q07820; hit rate 0.1% among 190,000; in the data active = inhibition above about 40%;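 also: 0% = no compound tracer wells and 100% = peptide blocker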
eIF4E 4G PPI = inhibitors of eIF4E and eIF4G interaction in translation initiation; P63073+Q04637; TR-FRET eIF4E-eIF4GI(517-606) binding, 2 h; inhibition, % at 21.7 µM; hit rate 0.37% among 220,000; AID 782;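 active = inhibition above about 30%, limit read from the data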;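 also: 0% = full FRET control wells and 100% = background wells lacking eIF4GI fragment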
* hit, by the source's call; [ ] = dose if it differs, or a comment. Sampled rows, rich in hits. Any-hit rate of the full collection: about 2.6%.

How did CCCCC(=Nc1ccc(N)cc1)C1=C(O)C(C(=O)OC)C(C)(C)CC1=O (configuration not stated) do in these assays?
Mcl1 Noxa PPI: 13.6; 14-3-3 Bad PPI: -1.3; MCL1-BIM inh: 32.2; Mcl1 Bid PPI: -39.0; Bim-Mcl-1: 0.0; eIF4E 4G PPI: 1.3

Results for Cc1ccc(NC(=O)c2ccc(S(=O)(=O)NCc3cccnc3)cc2)c(C)c1 ?
MCL1-BIM inh: -3.0

Results for CC(C)NS(=O)(=O)c1ccc(NC(=O)C(C)OC(=O)C2CCC2)cc1 (configuration not stated) ?
MCL1-BIM inh: -10.1

Results for Cc1ccc(NC(=O)c2cc(S(=O)(=O)N(C)C)ccc2N2CCCC2)cc1F ?
MCL1-BIM inh: -5.5

What do the screens show for `CC(=O)c1ccc2c(c1)C1C=CCC1C(C(=O)O)N2` (configuration not stated)?
Mcl1 Noxa PPI: 74.2*; 14-3-3 Bad PPI: 65.3; Mcl1 Bid PPI: -47.0; Bim-Mcl-1: 3.0; eIF4E 4G PPI: 30.6*

How did Nc1ccc(Br)c2c1C(=O)c1ccccc1C2=O do in these assays?
Mcl1 Noxa PPI: 35.9; 14-3-3 Bad PPI: 6.8; MCL1-BIM inh: 40.4*; Mcl1 Bid PPI: -4.8; Bim-Mcl-1: 1.0; eIF4E 4G PPI: 2.3

Results for CCc1cccc(CC)c1NC(=S)N1CCn2cccc2C1c1cccnc1 (configuration not stated) ?
Mcl1 Noxa PPI: 17.0; 14-3-3 Bad PPI: -7.0; MCL1-BIM inh: 8.4; Mcl1 Bid PPI: 75.4*; Bim-Mcl-1: 22.0; eIF4E 4G PPI: -0.1

Results for O=C(c1ccccc1)N1CCN(C2CC3CCC2C3)CC1 (configuration not stated) ?
Mcl1 Noxa PPI: -14.3; 14-3-3 Bad PPI: 49.5; MCL1-BIM inh: -1.1; Mcl1 Bid PPI: 57.4*; Bim-Mcl-1: -3.0; eIF4E 4G PPI: 2.1

What do the screens show for `CC(C)N1C(=O)/C(=C/c2nc3ccccc3c(=O)n2-c2ccccc2)c2ccccc21`?
Mcl1 Noxa PPI: 54.9*; 14-3-3 Bad PPI: 77.2*; MCL1-BIM inh: 6.5; Mcl1 Bid PPI: 77.9*; Bim-Mcl-1: 0.0; eIF4E 4G PPI: 2.0

Results for CCc1nnc(NC(=O)CSc2nc(C)cs2)s1 ?
MCL1-BIM inh: -0.2

How did CSc1nc2ccc3nc(NC(=O)c4ccc(Cl)s4)sc3c2s1 do in these assays?
Mcl1 Noxa PPI: 52.3*; 14-3-3 Bad PPI: -0.7; MCL1-BIM inh: -0.7; Mcl1 Bid PPI: 66.1*; Bim-Mcl-1: 1.0; eIF4E 4G PPI: 6.4

What do the screens show for `CCn1c(C(=O)NC(C)c2ccc3c(c2)OCCO3)cc2sccc21` (configuration not stated)?
Mcl1 Noxa PPI: -17.3; 14-3-3 Bad PPI: 2.0; MCL1-BIM inh: -1.6; Mcl1 Bid PPI: -22.5; Bim-Mcl-1: 0.0; eIF4E 4G PPI: -3.2

What do the screens show for `N#C/C(=C\c1cccc(OCC(=O)O)c1)c1nc2ccccc2[nH]1`?
MCL1-BIM inh: -1.6

Results for CCNc1nc(NCC)n2c(SCC(=O)c3ccccc3F)nnc2n1 ?
Mcl1 Noxa PPI: 13.0; 14-3-3 Bad PPI: -12.3; MCL1-BIM inh: 21.6; Mcl1 Bid PPI: -24.5; Bim-Mcl-1: 0.0; eIF4E 4G PPI: 0.2

What do the screens show for `C(=N\Nc1ccccc1)/c1ccc(N2CCOCC2)cc1`?
Mcl1 Noxa PPI: 19.6; 14-3-3 Bad PPI: 88.3*[fluorescence artefact?]; MCL1-BIM inh: 1.5; Mcl1 Bid PPI: -59.9; Bim-Mcl-1: 1.0; eIF4E 4G PPI: -2.9

What do the screens show for `C=CCN1C(=O)C(CC(=O)Nc2ccc(OCCC)cc2)N(CCCN2CCN(Cc3ccccc3)CC2)C1=S` (configuration not stated)?
Mcl1 Noxa PPI: 4.8; 14-3-3 Bad PPI: -9.3; MCL1-BIM inh: 6.8; Mcl1 Bid PPI: -25.3; Bim-Mcl-1: -2.0; eIF4E 4G PPI: -1.1

What do the screens show for `O=C(Nc1ccc(Cl)c(Cl)c1)Nc1ccc([N+](=O)[O-])cn1`?
Mcl1 Noxa PPI: 52.7*; 14-3-3 Bad PPI: 62.8; MCL1-BIM inh: 5.2; Mcl1 Bid PPI: 36.2; eIF4E 4G PPI: 14.1

How did COc1ccc(-n2c(=O)cc(N3CCCCCC3)[nH]c2=O)cc1 do in these assays?
Mcl1 Noxa PPI: 4.8; 14-3-3 Bad PPI: 3.4; MCL1-BIM inh: 3.0; Mcl1 Bid PPI: -20.8; Bim-Mcl-1: -1.0; eIF4E 4G PPI: 6.5

How did CCCOc1ccc(C(=O)Nc2ccc(NC(=O)c3cccs3)cc2)cc1 do in these assays?
MCL1-BIM inh: -0.1

How did Cc1cc(NC(=O)CSc2ccc3ccccc3c2)no1 do in these assays?
Mcl1 Noxa PPI: 53.0*; 14-3-3 Bad PPI: 0.5; MCL1-BIM inh: 13.3; Mcl1 Bid PPI: 30.2; Bim-Mcl-1: 0.0; eIF4E 4G PPI: -12.6

Results for CC1CC(C)CN(CCCSc2ccccc2)C1 (configuration not stated) ?
Mcl1 Noxa PPI: 26.4; 14-3-3 Bad PPI: 13.3; MCL1-BIM inh: 12.3; Mcl1 Bid PPI: 38.9; Bim-Mcl-1: 0.0; eIF4E 4G PPI: -20.6

Results for Cc1cc(=O)oc2c(C)c(OC3CCCCC3=O)ccc12 (configuration not stated) ?
MCL1-BIM inh: -3.4

What do the screens show for `O=C(c1ccccc1)N1CCN(C2CCCCCC2)CC1`?
Mcl1 Noxa PPI: 27.0; 14-3-3 Bad PPI: 72.3*; MCL1-BIM inh: 4.3; Mcl1 Bid PPI: 66.4*; Bim-Mcl-1: -1.0; eIF4E 4G PPI: 6.5

How did COc1cccc(C(=O)Oc2c(CN3CCOCC3)cc(Cl)c3cccnc23)c1 do in these assays?
Mcl1 Noxa PPI: -19.3; 14-3-3 Bad PPI: 2.9; MCL1-BIM inh: 11.5; Mcl1 Bid PPI: -40.7; Bim-Mcl-1: -2.0; eIF4E 4G PPI: -3.3

What do the screens show for `O=C1c2ccccc2C(=O)N1c1cccc(-c2csc(Nc3ccc4c(c3)OCO4)n2)c1`?
Mcl1 Noxa PPI: 61.9*; 14-3-3 Bad PPI: 9.1; MCL1-BIM inh: 53.2*; Mcl1 Bid PPI: 37.8; Bim-Mcl-1: 1.0; eIF4E 4G PPI: 2.2

What do the screens show for `Nc1ccc(NC(=O)c2ccccc2)c2c1C(=O)c1ccccc1C2=O`?
Mcl1 Noxa PPI: 65.6*; 14-3-3 Bad PPI: 11.4; MCL1-BIM inh: 16.8; Mcl1 Bid PPI: 53.5*; Bim-Mcl-1: -1.0; eIF4E 4G PPI: -9.8

What do the screens show for `COC(=O)C1=C(O)/C(=C\c2ccc(CNC(=O)C(=O)Nc3ccc(C)c(C)c3)o2)N=C1C`?
Mcl1 Noxa PPI: 55.1*; 14-3-3 Bad PPI: 40.4; MCL1-BIM inh: 28.2; Mcl1 Bid PPI: 34.0; Bim-Mcl-1: 7.0; eIF4E 4G PPI: -2.5

What do the screens show for `COc1ccccc1NC(=O)c1ccc(NC(=O)CSc2nc(N)cc(=O)[nH]2)cc1`?
MCL1-BIM inh: -0.3

How did CCCCCCCC(=O)N/N=C/c1ccc([N+](=O)[O-])o1 do in these assays?
Mcl1 Noxa PPI: 17.0; 14-3-3 Bad PPI: -0.4; MCL1-BIM inh: 13.7; Mcl1 Bid PPI: 3.5; Bim-Mcl-1: -4.0; eIF4E 4G PPI: 2.4

How did CCCCn1c(=O)cc(C)n(-c2ccccc2)c1=O do in these assays?
MCL1-BIM inh: 9.9

Results for C1=CC2c3ccccc3NC(c3ccncc3)C2C1 (configuration not stated) ?
Mcl1 Noxa PPI: 77.9*; 14-3-3 Bad PPI: -16.8; MCL1-BIM inh: 37.5; Mcl1 Bid PPI: -26.3; Bim-Mcl-1: 4.0; eIF4E 4G PPI: 3.7

Results for Cc1ccccc1NC(=S)N/N=C/c1ccc(O)cc1O ?
Mcl1 Noxa PPI: 60.2*; 14-3-3 Bad PPI: 3.8; MCL1-BIM inh: 19.5; Mcl1 Bid PPI: -255.7; eIF4E 4G PPI: 2.7
